TDP1 cell CPT: DT40-hTDP1 cell growth loss with CPT; Potency, µM (doses to about 46.2 µM), actives largely listed as inhibitors; 420,000 tested, 12% active; chicken DT40 Tdp1-/-;hTDP1 cells + 20 nM CPT, ATP luminescence, 48 h; note: nearly all actives have a fitted effect of over 55% in size
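Chicken DT40 Tdp1-/- cells complemented with human TDP1, 400 cells/well, exposed to compounds plus 20 nM camptothecin for at least 48 h at 37 C; viability read as ATP content by CellTiter-Glo luminescence.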
IL-1B inflam inh: inflammasome signaling inhibition, IL-1 beta readout; 360,000 tested, 4.7% active; THP-1 LPS/ATP IL-1B secretion, AlphaLISA, 16 h; stronger effect = lower value; AID 743279; activity change, % at 57.5 µM; in the data active = activity change below about -50%; inconclusive = mostly about -30% to -49%
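THP-1 cells pretreated 1 hr with compounds (up to 57.5 uM final), then stimulated with LPS (250 ng/mL final) plus ATP (1.25 mM final); secreted IL-1B measured by AlphaLISA after 16 hr, decreased signal indicating inhibition.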
TDP1 cell noCPT: qHTS for Inhibitors of human tyrosyl-DNA phosphodiesterase 1 (TDP1): qHTS in cells in absence of CPT; DT40 Tdp1-/- hTDP1 cells, no CPT, ATP luminescence, 48 h; 420,000 tested, 15% active; AID 686978, 2013; Potency, µM (highest dose often 46.2 µM), usual class: inhibitors; note: nearly all actives have a fitted effect of over 55% in size
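No-CPT arm: Tdp1-/-;hTDP1 DT40 cells (400/well) plus compounds, incubated ≥48 hr at 37 °C. Readout CellTiter-Glo luminescence.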
HepG2 tox: kills HepG2 cells in TGF-b inhibitor counter-screen; HepG2 CAGA-GFP viability, ATP luminescence, 18 h; Potency, µM (series often up to 46.1 µM), hits mostly cytotoxic; 410,000 tested, 0.76% active; AID 588856
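HepG2 CAGA-GFP cells (1000/well, DMEM with 1% FBS) received compound, then TGF-beta at 500 pg/mL final, and were incubated 18 hours at 37 degrees C. Viability was read by CellTiter-Glo luminescence. Media-only wells were set as complete cell-killing and DMSO as no toxicity.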
ASM inhibitor: blocks human secretory acid sphingomyelinase. P17405. placental ASM, HMU-PC fluorogenic substrate, 60 min. Potency, µM (highest dose often 57.5 µM), hits mostly inhibitors. 340,000 tested, 0.006% active
Target sequence (P17405 47-631 limits assumed): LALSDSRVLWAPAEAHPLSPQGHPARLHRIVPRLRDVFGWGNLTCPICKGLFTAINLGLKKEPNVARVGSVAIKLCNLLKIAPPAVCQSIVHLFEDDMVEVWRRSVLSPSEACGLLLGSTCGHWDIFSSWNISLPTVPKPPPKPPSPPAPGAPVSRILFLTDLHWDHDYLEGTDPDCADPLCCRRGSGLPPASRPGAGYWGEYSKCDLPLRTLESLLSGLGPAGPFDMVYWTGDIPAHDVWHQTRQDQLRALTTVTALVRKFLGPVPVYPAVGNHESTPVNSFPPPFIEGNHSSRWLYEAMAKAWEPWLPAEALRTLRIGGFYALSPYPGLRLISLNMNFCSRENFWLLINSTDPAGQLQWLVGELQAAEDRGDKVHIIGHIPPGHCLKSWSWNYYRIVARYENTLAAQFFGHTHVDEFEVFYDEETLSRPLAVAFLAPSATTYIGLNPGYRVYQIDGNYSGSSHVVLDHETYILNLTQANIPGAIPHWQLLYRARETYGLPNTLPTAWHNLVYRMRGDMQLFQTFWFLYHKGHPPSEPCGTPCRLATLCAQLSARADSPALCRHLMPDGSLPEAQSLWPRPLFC
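Fluorogenic HMU-PC substrate (9 uM final) is turned over by placental ASM in 60 min at 37 C after a 10 min compound preincubation. Reaction ended by alkaline stop (pH 10), with fluorescence read at 386/447 nm.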
TGFb SMAD3 inh: inhibitors of TGF-b signaling | 410,000 tested, 1.2% active | Potency, µM (series often up to 46.1 µM), usual class: inhibitors | AID 588855 | HepG2 CAGA-GFP TGF-b/SMAD3 reporter, GFP fluorescence, 18 h; TGF-beta stimulated, 500 pg/mL final; note: nearly all actives have a fitted effect of over 65% in size
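Using HEPG2 CAGA-GFP reporter cells at 1000 cells/well, we pinned test compounds, stimulated with recombinant TGF-beta (500 pg/mL final) and measured total well GFP after 18 h.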
Hits are given with their value; - = inactive; ? = inconclusive; . = not tested or not shown; ! = not confirmed by another sample; [ ] = another dose, or the depositor's remark. Most compounds without a hit are left out; they make up all but 19% or so of the library. Unless noted, calls come from the whole dose curve; as a rule, active = well fitted curve in the direction sought with a large enough effect; inconclusive = small, poorly fitted or top-dose-only effect, or another doubt; inactive = no such curve, though single readings can be large; an effect the other way counts as inactive or inconclusive.

SMILES | TDP1 cell CPT | IL-1B inflam inh | TDP1 cell noCPT | HepG2 tox | ASM inhibitor | TGFb SMAD3 inh
COc1ccc(C(=O)N2CCN(c3cccc(Cl)c3)CC2)cc1S(=O)(=O)NC1CC1 | 15µM | - | 15µM | - | - | -
CCn1c2ccccc2c2cc(/C=N/NC(=O)c3cccc(C)c3)ccc21 | 29µM | - | 18µM | - | - | -
OCC1(CCOc2ccccc2)CCN(Cc2cc(Cl)ccc2O)CC1 | ? | ? | - | - | - | -
COc1cccc(C(=O)Cn2c(Br)nc3c2c(=O)n(C)c(=O)n3C)c1 | ? | - | 9.2µM | - | - | -
CSc1nnc(CSCc2ccc(Cl)cc2Cl)n1-c1ccccc1 | ? | - | 20µM | - | - | ?
O=C(NCCc1ccccc1)c1ccc(-c2ccc(F)cc2)o1 | - | -54 | - | - | - | -
O=C(NC(=S)Nc1ccccn1)c1ccccc1 | - | - | ? | - | - | -
C=COC(=O)CSc1nc(-c2cccs2)ccc1C#N | - | - | - | - | - | -
COc1ccc(C(=O)N2CCOC2CNC(=O)C(=O)NCc2ccccc2Cl)cc1 (stereo unspecified) | - | - | - | - | - | -
COc1ccc2[nH]cc(C(=O)CNc3nccs3)c2c1 | ? | . | 7.9µM | - | . | -
CCCN(CCC)CCCNC(=O)c1cc2c(=O)n(C)c3ccccc3c2n1C | ? | -64.9 | 25.9µM | - | - | -
O=C(Nc1ccccc1Cl)c1cc(C2CCCN(C(=O)c3cccs3)C2)on1 (stereo unspecified) | - | - | - | - | . | -
CCCCNc1c(-c2ccc(-c3cccc(Cl)c3)cc2)nc2ccc(Cl)cn12 | ? | - | ? | - | - | -
CCN(CC)c1ccc(-c2nnc(SCC(=O)Nc3ccccc3C#N)n2-c2ccccc2)cc1 | 18µM | - | 18µM | - | - | -
CSc1ccccc1OCc1cc(C(=O)N2CCNC(=O)C2)no1 | - | - | - | - | - | -
O=c1[nH]cnc2c1ncn2C1OC(CO)C(O)C1O (stereo unspecified) | 0.581µM! | - | 0.82µM! | - | - | -
Nc1nn2cc(-c3ccccc3)nc2c2ccccc12 | ? | -99.6 | ? | - | - | ?
CCCc1[nH]nc2c1C(c1cccc(OC)c1)C(C#N)=C(N)O2 (stereo unspecified) | - | - | ? | - | - | -
Cc1ccc(C(=O)OCC(=O)N2CCC(c3ccccc3)=N2)cc1 | ? | -85.1 | ? | - | - | -
CCc1nc2cc(C(=O)N(C)CC3COCCO3)cc(NC(=O)c3ccccc3OC)c2n1C (stereo unspecified) | - | . | - | . | . | .
COc1cccc(N2CCN(c3nc(-c4ccccc4C)cc(=O)[nH]3)CC2)c1 | - | -73 | ? | - | - | ?
Cc1cnc(C)c(Nc2nc(C(N)c3ccccc3)cs2)n1 (stereo unspecified) | ? | - | ? | - | . | -
CCOCCCNC(=O)c1cc2c(-c3ccc(Cl)cc3)nn(C)c2s1 | ? | - | ? | - | - | -
Fc1cccc(F)c1/C=N/NC(=S)Nc1cccnc1 | ? | - | - | - | - | -
COc1ccccc1/C=C1/C(=O)ON=C1C | ? | - | ? | - | - | -
SMILES | TDP1 cell CPT | IL-1B inflam inh | TDP1 cell noCPT | HepG2 tox | ASM inhibitor | TGFb SMAD3 inh
O=C(CN(CC1CCCO1)C(=O)c1nsc(Cl)c1Cl)NC1CCCC1 (stereo unspecified) | - | - | - | - | - | -
COc1ccc(-c2onc(C)c2C)cc1S(=O)(=O)N1CCC(C)CC1 | ? | . | ? | - | . | -
OCC[C@H]1C[C@H](O)[C@@H](O)[C@]2(OCCc3ccccc32)O1 | - | - | - | - | - | -
COc1ccc(-c2cnc(C)o2)cc1S(=O)(=O)Nc1c(C)cc(C)cc1C | 16µM | . | 23µM | - | . | -
COc1ccc(OC)c(CNC(=O)c2cc3c(-c4ccc(OC)c(OC)c4)nn(C)c3s2)c1 | ? | . | 8.2µM | - | . | -
C[C@H](NC(=O)c1[nH]cnc1C(=O)Nc1ccc(CNC(=O)OC(C)(C)C)cc1)C(=O)OCc1ccccc1 | ? | - | 18µM | - | - | ?
COc1ccc(C(=O)N2CCOC2CNC(=O)C(=O)NCc2ccccc2)cc1 (stereo unspecified) | - | - | ? | - | . | -
CCOC(=O)N1CCN(C(=O)c2ccc3c(c2)N(Cc2ccccc2F)C(=O)c2ccccc2S3=O)CC1 (stereo unspecified) | ? | . | ? | - | . | ?
Cc1ccc(NC(=O)CN(C)C(=O)COC(=O)CNS(=O)(=O)c2ccc(Br)cc2Cl)cc1 | - | - | - | - | - | ?
C[C@H](c1ccccc1)N1C[C@@H](COCc2ccccc2)Oc2cc(N3CC[C@H](N(C)C)C3)ccc2S1(=O)=O | ? | - | 16.4µM | . | . | .
CC(=O)Nc1ccc2c(c1)Cc1c-2cc(Br)c(N)c1Br | - | - | - | - | - | -
O=C(Cc1ccc([N+](=O)[O-])cc1)Nc1cccc(C(=O)N2CCCCC2)c1 | ? | - | ? | - | - | ?
CCOC(=O)[C@]12CCCC=C1N(Cc1cccc3ccccc13)C(=O)[C@H](CC(=O)NCC1CCCCC1)C2 | ? | - | 23µM | . | . | .
COc1ccc(N(C)C(=O)Cn2cc(S(=O)(=O)N3CCN(c4ccccc4F)CC3)c3ccccc3c2=O)c(OC)c1 | - | . | 23µM | - | . | -
Cc1cc(C)cc(NC(=O)c2cc3c(=O)n(Cc4ccco4)ccc3nc2C)c1 | ? | . | ? | - | . | -

Screening results deposited in PubChem BioAssay by National Center for Advancing Translational Sciences (NCATS).
